About 8,800 targets were measured; listed, in parts, are those with a hit and a random draw of the rest. About 0.5% of all pairs of compound and target were hits.
What was measured:
Assay in all cases: log2 fold change, soluble protein after heating vs DMSO (PISA); higher = thermal stabilisation; K562 lysate, 10 uM; active = over 0.2 and 3.5 SD of the protein, either way, in both replicates (recomputed)
[1] = compound: C1=CC=C(C=C1)[C@H](COC2=CC3=C(C=C2)NC(=O)N3)NC(=O)C4=CC=CN(C4=O)CC5=CC(=C(C=C5)F)F
Procedure, shortened: (§1)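 Thermal stability, expressed as log-two fold change relative to solvent controls, is given from duplicates. Crude K562 extract in PBS pH 7.4 with 1 mM MgCl2, at 1 mg/mL protein, was treated with 10 μM compound for 30 min and heated in aliquots for 3 min across 48°C-58°C. After pooling, adjustment to 0.5% NP-40 at 4°C and centrifugation at 21,000xg for 90 min, supernatant protein was measured by TMTpro 16plex LC-MS/MS with channel sums equalised.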

[2] = compound: CC1=C(SC2=C1C(=N[C@H](C3=NN=C(N32)C)CC(=O)N)C4=CC=C(C=C4)Cl)C
Procedure, shortened: as §1

[3] = compound: CC1=C2C(=CC=C1)N=C(N(C2=O)C3=CC=CC=C3C)CN4C=NC5=C(N=CN=C54)N
Procedure, shortened: as §1

[4] = compound: Cc1sc2c(c1C)C(c1ccc(Cl)cc1)=N[C@@H](CC(=O)OC(C)(C)C)c1nnc(C)n1-2
Procedure, shortened: as §1

[5] = compound: c1ccc([C@@H]2C[C@H]2NC2CCNCC2)cc1
Procedure, shortened: as §1

Measured: log2 fold change

CARS isoform 3 (UniProt P49589)
inactive: [1] -0.026 | [2] 0.014 | [3] 0.007 | [4] 0.035 | [5] 0.03

CDKN1C (UniProt P49918)
inactive: [1] 0.035 | [2] -0.012 | [3] 0.185 | [4] 0.094 | [5] 0.025

CALB2 (UniProt P22676)
inactive: [1] -0.067 | [2] -0.053 | [3] 0.009 | [4] -0.007 | [5] 0.013

CHD4 isoform 2 (UniProt Q14839)
inactive: [1] 0 | [2] 0.003 | [3] 0.029 | [4] 0.021 | [5] 0.009

CHD3 isoform 3 (UniProt Q12873)
inactive: [1] -0.009 | [2] 0.027 | [3] 0.024 | [4] 0.035 | [5] 0.038

CDK5RAP2 (UniProt Q96SN8)
inactive: [1] 0.018 | [2] 0.038 | [3] 0.041 | [4] -0.026 | [5] 0.072

BRAF (UniProt P15056)
inactive: [1] -0.024 | [2] -0.051 | [3] 0.012 | [4] -0.017 | [5] -0.06

CD63 (UniProt P08962)
inactive: [1] 0.006 | [2] 0.001 | [3] -0.008 | [4] -0.13 | [5] -0.242

C18orf32 (UniProt Q8TCD1)
Chain of UniProt Q8TCD1 (Q8TCD1 whole entry, looked up): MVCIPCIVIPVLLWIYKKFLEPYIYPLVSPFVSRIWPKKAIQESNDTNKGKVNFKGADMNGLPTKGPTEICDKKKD
inactive: [1] 0.039 | [2] 0.004 | [3] -0.245 | [4] -0.028 | [5] 0.076

CDK11B (UniProt P21127)
inactive: [1] -0.035 | [2] 0.029 | [3] 0.005 | [4] 0.035 | [5] -0.001

C12orf45 (UniProt Q8N5I9)
inactive: [1] 0.074 | [2] 0 | [3] -0.007 | [4] -0.008 | [5] -0.122

CARD11 (UniProt Q9BXL7)
inactive: [1] 0.193 | [2] 0.252 | [3] 0 | [4] -0.084 | [5] -0.019

CCNB1 (UniProt P14635)
inactive: [1] -0.019 | [2] 0.063 | [3] 0.038 | [4] -0.032 | [5] 0.036

C3 (UniProt P01024)
inactive: [1] 0.013 | [2] 0.054 | [3] 0.132 | [4] -0.035 | [5] -0.03

CDK5RAP3 isoform 4 (UniProt Q96JB5)
inactive: [1] -0.011 | [2] -0.018 | [3] 0.022 | [4] -0.01 | [5] -0.154

CCAR2 (UniProt Q8N163)
inactive: [1] 0.001 | [2] 0.005 | [3] -0.007 | [4] 0.003 | [5] 0.004

BSDC1 (UniProt Q9NW68)
Chain of UniProt Q9NW68 (Q9NW68 whole entry, looked up): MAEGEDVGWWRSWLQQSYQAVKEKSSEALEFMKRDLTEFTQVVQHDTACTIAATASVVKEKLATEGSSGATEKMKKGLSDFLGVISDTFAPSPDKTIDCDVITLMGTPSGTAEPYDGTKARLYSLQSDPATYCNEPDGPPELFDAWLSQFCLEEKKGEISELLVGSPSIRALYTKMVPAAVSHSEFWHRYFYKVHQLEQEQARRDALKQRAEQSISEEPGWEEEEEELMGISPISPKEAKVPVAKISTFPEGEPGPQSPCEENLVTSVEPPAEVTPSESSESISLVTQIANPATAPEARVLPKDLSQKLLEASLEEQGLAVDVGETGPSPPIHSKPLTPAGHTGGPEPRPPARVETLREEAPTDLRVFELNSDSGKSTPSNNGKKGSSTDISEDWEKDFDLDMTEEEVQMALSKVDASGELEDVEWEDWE
inactive: [1] 0.155 | [2] -0.025 | [3] 0.021 | [4] -0.004 | [5] -0.026

CAPN15 (UniProt O75808)
inactive: [1] -0.047 | [2] 0.063 | [3] -0.017 | [4] -0.011 | [5] 0.056

CAMK2G isoform 8 (UniProt Q13555)
inactive: [1] 0.048 | [2] -0.063 | [3] -0.053 | [4] -0.007 | [5] -0.037

ATP11A (UniProt P98196)
inactive: [1] 0.04 | [2] -0.014 | [3] -0.004 | [4] 0.005 | [5] -0.026

ATG13 isoform 2 (UniProt O75143)
inactive: [1] 0.001 | [2] 0.026 | [3] 0.055 | [4] 0.045 | [5] -0.166

CHAF1A (UniProt Q13111)
inactive: [1] -0.099 | [2] 0.136 | [3] 0.041 | [4] 0.017 | [5] 0.022

CEP41 (UniProt Q9BYV8)
Chain of UniProt Q9BYV8 (Q9BYV8 whole entry, looked up): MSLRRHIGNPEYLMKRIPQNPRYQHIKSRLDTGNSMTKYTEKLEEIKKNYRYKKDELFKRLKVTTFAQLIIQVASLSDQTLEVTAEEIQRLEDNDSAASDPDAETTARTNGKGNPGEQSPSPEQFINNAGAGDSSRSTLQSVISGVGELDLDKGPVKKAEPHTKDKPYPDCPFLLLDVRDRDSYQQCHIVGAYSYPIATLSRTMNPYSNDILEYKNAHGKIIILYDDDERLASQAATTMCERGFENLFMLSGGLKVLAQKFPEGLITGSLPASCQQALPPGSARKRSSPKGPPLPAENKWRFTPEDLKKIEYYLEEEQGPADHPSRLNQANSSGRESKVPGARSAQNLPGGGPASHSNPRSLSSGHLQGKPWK
inactive: [1] -0.026 | [2] -0.06 | [3] -0.106 | [4] -0.068 | [5] -0.045

CCNK isoform 4 (UniProt O75909)
inactive: [1] -0.018 | [2] -0.045 | [3] -0.026 | [4] -0.047 | [5] -0.175

C15orf41 (UniProt Q9Y2V0)
inactive: [1] 0.111 | [2] -0.007 | [3] 0.029 | [4] 0.084 | [5] -0.008

BUD23 isoform 3 (UniProt O43709)
inactive: [1] 0.076 | [2] 0.03 | [3] 0.021 | [4] 0 | [5] -0.154

BAG4 (UniProt O95429)
inactive: [1] 0.059 | [2] 0.021 | [3] -0.023 | [4] 0.03 | [5] 0.003

CBR1 (UniProt P16152)
inactive: [1] 0.03 | [2] -0.004 | [3] 0.013 | [4] -0.021 | [5] -0.056

CASP9 (UniProt P55211)
inactive: [1] 0.041 | [2] -0.024 | [3] 0.019 | [4] -0.05 | [5] -0.048

C5orf51 (UniProt A6NDU8)
inactive: [1] -0.047 | [2] -0.023 | [3] 0.001 | [4] -0.026 | [5] 0.092

CCT6A (UniProt P40227)
Chain of UniProt P40227 (P40227 whole entry, looked up): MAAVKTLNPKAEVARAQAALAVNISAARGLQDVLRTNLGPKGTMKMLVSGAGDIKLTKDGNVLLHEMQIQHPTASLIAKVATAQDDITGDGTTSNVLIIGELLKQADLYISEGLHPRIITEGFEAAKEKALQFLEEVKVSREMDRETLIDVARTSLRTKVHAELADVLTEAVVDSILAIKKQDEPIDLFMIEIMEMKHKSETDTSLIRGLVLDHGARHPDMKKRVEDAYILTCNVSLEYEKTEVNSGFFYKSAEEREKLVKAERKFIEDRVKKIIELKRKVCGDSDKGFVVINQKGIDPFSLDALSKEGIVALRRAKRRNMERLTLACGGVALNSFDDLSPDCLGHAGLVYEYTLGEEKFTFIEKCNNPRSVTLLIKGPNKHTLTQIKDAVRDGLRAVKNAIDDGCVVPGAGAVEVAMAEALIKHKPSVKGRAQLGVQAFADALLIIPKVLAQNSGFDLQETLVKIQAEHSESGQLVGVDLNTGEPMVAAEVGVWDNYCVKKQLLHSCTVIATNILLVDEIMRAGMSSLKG
inactive: [1] 0.007 | [2] -0.007 | [3] -0.01 | [4] 0.004 | [5] 0.025

ATM (UniProt Q13315)
inactive: [1] -0.015 | [2] 0.013 | [3] -0.037 | [4] 0.038 | [5] -0.036

C3orf33 (UniProt Q6P1S2)
inactive: [1] 0.074 | [2] 0.143 | [3] -0.386 | [4] -0.03 | [5] -0.226

CEP76 (UniProt Q8TAP6)
inactive: [1] -0.009 | [2] -0.01 | [3] -0.043 | [4] 0.002 | [5] -0.027

CCNY (UniProt Q8ND76)
inactive: [1] -0.04 | [2] 0.048 | [3] -0.104 | [4] -0.064 | [5] -0.028

CARD9 (UniProt Q9H257)
inactive: [1] -0.039 | [2] 0.065 | [3] 0.023 | [4] -0.009 | [5] 0.035

BOLA2 (UniProt Q9H3K6)
inactive: [1] -0.052 | [2] 0.01 | [3] -0.019 | [4] 0.034 | [5] 0.078

BTAF1 (UniProt O14981)
inactive: [1] 0.013 | [2] 0 | [3] -0.005 | [4] 0.04 | [5] -0.02

ATRIP (UniProt Q8WXE1)
inactive: [1] -0.042 | [2] -0.02 | [3] -0.056 | [4] -0.032 | [5] 0.093

CDC123 (UniProt O75794)
inactive: [1] -0.035 | [2] 0.02 | [3] -0.038 | [4] 0.073 | [5] 0.004

AUH (UniProt Q13825)
inactive: [1] 0.034 | [2] 0 | [3] 0.129 | [4] -0.112 | [5] -0.009

CDK2 (UniProt P24941)
inactive: [1] 0.006 | [2] 0.004 | [3] -0.039 | [4] 0.076 | [5] -0.028

CEPT1 (UniProt Q9Y6K0)
inactive: [1] -0.13 | [2] -0.017 | [3] 0.062 | [4] -0.054 | [5] 0.061

CDK9 isoform 2 (UniProt P50750)
inactive: [1] -0.001 | [2] -0.043 | [3] -0.015 | [4] -0.008 | [5] -0.114

BMS1 (UniProt Q14692)
inactive: [1] 0.047 | [2] -0.036 | [3] 0.027 | [4] 0.013 | [5] -0.029

ATAD3B (UniProt Q5T9A4)
inactive: [1] 0.082 | [2] -0.033 | [3] -0.021 | [4] 0.047 | [5] 0.172

ATP5PF isoform 2 (UniProt P18859)
Chain of UniProt P18859 (P18859 whole entry, looked up): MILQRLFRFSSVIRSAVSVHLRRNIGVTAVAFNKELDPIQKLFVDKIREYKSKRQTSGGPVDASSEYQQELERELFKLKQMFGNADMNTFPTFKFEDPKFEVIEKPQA
inactive: [1] 0.085 | [2] -0.086 | [3] -0.05 | [4] 0.075 | [5] 0.228

BORCS5 (UniProt Q969J3)
inactive: [1] -0.12 | [2] 0 | [3] -0.015 | [4] -0.005 | [5] -0.011

CEP152 (UniProt O94986)
Chain of UniProt O94986 (O94986 whole entry, looked up): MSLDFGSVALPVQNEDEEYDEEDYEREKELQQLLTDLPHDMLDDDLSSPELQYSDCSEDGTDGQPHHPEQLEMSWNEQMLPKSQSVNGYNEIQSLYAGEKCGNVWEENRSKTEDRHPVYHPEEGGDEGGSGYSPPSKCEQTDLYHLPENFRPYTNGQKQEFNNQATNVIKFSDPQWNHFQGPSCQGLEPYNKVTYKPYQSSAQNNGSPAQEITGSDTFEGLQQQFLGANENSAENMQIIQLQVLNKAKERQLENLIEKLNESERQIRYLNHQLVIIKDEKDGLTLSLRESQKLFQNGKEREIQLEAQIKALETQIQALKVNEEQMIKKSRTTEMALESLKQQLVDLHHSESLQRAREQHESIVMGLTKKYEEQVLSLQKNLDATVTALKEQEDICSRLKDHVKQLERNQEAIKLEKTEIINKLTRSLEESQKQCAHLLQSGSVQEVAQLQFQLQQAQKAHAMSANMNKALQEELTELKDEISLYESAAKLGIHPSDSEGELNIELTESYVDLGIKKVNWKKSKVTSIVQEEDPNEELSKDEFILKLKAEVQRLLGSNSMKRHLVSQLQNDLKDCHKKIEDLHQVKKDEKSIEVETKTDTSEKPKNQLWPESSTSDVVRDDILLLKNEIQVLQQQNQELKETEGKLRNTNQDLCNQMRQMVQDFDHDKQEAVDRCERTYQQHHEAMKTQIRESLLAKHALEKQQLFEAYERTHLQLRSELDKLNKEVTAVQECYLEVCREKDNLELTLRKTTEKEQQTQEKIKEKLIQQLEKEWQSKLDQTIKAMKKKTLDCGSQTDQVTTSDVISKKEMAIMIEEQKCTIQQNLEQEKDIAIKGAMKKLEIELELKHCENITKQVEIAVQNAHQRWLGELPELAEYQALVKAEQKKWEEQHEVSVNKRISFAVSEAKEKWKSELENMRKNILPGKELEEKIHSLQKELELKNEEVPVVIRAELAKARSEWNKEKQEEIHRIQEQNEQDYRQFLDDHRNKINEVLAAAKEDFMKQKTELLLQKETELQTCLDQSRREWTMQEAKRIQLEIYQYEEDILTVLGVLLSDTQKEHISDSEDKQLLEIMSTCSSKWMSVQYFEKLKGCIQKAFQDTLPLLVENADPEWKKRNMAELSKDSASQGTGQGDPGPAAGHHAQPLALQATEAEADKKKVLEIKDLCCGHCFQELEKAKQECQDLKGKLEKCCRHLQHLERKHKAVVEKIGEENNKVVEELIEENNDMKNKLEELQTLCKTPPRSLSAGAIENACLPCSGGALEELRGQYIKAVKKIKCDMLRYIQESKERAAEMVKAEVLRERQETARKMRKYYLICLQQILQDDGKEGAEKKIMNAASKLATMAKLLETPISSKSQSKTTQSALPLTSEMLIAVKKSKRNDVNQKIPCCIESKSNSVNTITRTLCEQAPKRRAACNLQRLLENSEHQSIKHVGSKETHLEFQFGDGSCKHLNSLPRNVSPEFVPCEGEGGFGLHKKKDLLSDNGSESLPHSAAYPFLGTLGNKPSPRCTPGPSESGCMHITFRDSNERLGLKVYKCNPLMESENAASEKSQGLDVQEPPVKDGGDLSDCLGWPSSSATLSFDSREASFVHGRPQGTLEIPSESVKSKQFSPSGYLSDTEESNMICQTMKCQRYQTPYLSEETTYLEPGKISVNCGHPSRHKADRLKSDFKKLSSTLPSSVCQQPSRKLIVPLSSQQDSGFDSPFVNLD
inactive: [1] 0.024 | [2] -0.236 | [3] 0.01 | [4] 0.008 | [5] -0.028

CCDC51 (UniProt Q96ER9)
inactive: [1] -0.063 | [2] 0.023 | [3] -0.029 | [4] 0.014 | [5] 0.157

BLM (UniProt P54132)
Chain of UniProt P54132 (P54132 whole entry, looked up): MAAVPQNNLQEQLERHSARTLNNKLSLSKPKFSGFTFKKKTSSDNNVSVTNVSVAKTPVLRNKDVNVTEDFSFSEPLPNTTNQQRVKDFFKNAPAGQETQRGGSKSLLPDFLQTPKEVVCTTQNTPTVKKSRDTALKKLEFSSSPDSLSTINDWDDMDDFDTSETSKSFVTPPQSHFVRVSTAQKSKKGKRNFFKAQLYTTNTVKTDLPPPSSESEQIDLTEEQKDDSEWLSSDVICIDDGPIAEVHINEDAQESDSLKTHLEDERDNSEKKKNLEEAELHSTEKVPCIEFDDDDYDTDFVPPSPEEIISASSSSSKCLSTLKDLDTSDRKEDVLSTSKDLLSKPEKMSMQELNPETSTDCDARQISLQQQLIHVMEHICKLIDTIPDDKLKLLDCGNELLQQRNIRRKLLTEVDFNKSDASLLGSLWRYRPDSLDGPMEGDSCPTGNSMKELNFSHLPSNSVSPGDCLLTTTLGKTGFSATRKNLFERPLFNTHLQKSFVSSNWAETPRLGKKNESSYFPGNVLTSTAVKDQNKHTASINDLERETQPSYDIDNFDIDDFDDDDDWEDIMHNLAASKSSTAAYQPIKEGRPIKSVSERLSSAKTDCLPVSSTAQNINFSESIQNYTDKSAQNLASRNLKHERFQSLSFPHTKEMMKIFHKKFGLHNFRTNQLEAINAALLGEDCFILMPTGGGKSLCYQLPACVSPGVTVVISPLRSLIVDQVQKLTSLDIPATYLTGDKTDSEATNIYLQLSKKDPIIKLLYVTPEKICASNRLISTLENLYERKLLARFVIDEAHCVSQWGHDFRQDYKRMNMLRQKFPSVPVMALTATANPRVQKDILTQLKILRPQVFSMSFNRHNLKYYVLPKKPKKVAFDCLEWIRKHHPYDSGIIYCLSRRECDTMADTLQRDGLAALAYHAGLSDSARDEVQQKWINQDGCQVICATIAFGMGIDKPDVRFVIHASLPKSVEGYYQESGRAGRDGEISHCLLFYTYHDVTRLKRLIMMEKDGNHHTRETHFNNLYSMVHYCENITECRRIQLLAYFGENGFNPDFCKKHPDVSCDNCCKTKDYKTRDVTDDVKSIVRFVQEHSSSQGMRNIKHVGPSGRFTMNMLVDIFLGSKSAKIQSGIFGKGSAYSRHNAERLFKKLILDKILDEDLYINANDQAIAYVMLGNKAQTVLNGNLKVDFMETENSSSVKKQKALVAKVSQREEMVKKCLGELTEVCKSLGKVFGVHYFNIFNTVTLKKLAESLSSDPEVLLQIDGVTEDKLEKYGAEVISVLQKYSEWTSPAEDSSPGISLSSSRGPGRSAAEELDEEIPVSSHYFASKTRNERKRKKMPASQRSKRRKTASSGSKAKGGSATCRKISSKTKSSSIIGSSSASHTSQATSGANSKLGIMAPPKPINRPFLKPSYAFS
inactive: [1] 0.059 | [2] 0.03 | [3] -0.005 | [4] -0.002 | [5] 0.114

C8orf37 (UniProt Q96NL8)
inactive: [1] 0.072 | [2] -0.08 | [3] -0.094 | [4] -0.008 | [5] 0.141

CCNYL1 (UniProt Q8N7R7)
Chain of UniProt Q8N7R7 (Q8N7R7 whole entry, looked up): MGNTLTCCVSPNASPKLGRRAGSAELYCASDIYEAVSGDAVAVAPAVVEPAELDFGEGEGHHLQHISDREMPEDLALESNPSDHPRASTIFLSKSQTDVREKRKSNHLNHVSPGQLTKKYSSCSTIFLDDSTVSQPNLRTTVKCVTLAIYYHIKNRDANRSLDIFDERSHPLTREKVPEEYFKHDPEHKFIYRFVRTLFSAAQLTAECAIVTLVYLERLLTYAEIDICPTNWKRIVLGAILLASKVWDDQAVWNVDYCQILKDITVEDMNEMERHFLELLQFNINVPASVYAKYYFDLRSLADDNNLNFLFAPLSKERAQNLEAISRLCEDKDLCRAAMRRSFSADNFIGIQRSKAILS
inactive: [1] -0.007 | [2] -0.089 | [3] -0.009 | [4] -0.058 | [5] -0.079

From the supplement of paper PMC10849652
